Compound activity: PubChem, National Center for Advancing Translational Sciences (NCATS)
Compounds with a hit are over-represented: about 7.5% of the library has one in this group of screens.
Giardia FBPA inh = blocks Giardia fructose-bisphosphate aldolase activity; A8B2U2; purified Giardia FBPA; Potency, µM (highest dose often 59.6 µM), for inactives: at the highest dose activity, negative = inhibition, actives largely listed as inhibitors; 0.71% of 290,000 active; note: potency is the fitted concentration of half-maximal effect; nearly all actives have a fitted effect of over 55% in size
Target sequence (A8B2U2 whole entry, looked up): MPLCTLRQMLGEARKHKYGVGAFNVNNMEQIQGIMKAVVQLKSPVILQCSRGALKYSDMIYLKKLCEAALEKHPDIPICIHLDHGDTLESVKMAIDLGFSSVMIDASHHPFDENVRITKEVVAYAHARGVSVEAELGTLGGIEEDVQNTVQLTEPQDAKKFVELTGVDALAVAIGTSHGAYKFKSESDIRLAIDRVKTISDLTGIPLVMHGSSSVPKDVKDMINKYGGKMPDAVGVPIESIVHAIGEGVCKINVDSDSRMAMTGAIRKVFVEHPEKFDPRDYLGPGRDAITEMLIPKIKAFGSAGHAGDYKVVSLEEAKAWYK
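Giardia FBPA (40 nM reagent) was preincubated 10 min at RT with compound (up to 57.5 uM final), then substrate plus GAPDH/TPI/NAD/arsenate coupling system with diaphorase/resazurin was added; resorufin fluorescence (525/598 nm) was read after 20 min.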
Vaccinia Venus = inhibitors of vaccinia virus (Venus reporter); AID 720580; 0.46% of 330,000 active; Vaccinia virus Venus reporter expression, fluorescence; Potency, µM (titrated, usually from 36.5 µM), for the others: at the highest dose activity change, negative = inhibition, actives largely listed as inhibitors; calls by dose curve; tested in A549 cells; note: potency is the fitted concentration of half-maximal effect; nearly all actives have a fitted effect of over 30% in size
Vaccinia mCherry = inhibitors of vaccinia virus infection (mCherry reporter signal); Vaccinia virus mCherry reporter infection, fluorescence; Potency, µM (titrated, usually from 36.5 µM), inactives show at the top dose activity change, negative = inhibition, hits mostly inhibitors; 0.63% of 310,000 active; AID 720579; calls by dose curve; tested in A549 cells; note: potency is the fitted concentration of half-maximal effect; nearly all actives have a fitted effect of over 35% in size
HCV inh = blocks hepatitis C virus | Huh7.5.1 HCVcc-Cre infection, luciferase reporter, 44 h | Potency, µM (series often up to 41.8 µM), without a hit: at the highest dose activity change, negative = inhibition, usual class: inhibitors | 3.4% of 340,000 active | AID 651820; note: potency is the fitted concentration of half-maximal effect
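A cell-based infection assay in which seeded cells (1,000 per well) receive test compound after 4 h, are inoculated with HCVcc-Cre at approximately 0.5 moi, and are incubated 44 h before luminescence detection.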
HCMV antiviral = inhibitors of human cytomegalovirus; AID 1259415; activity change, negative = inhibition, % at 57.5 µM; 4.5% of 410,000 active; HFF cells, HCMV-luciferase reporter, 72 h; stronger effect = lower value; in the data active = activity change below about -60%; inconclusive = no clear call, values can overlap the other calls; inactive = above about -39%
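Two-dose cell screen: HFF monolayers treated with compounds and infected with luciferase-expressing HCMV at 1 PFU/cell, 72 h at 37C, then lysed for luciferase measurement.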
FMDV inh = blocks foot and mouth disease virus | FMDV antiviral cell-based qHTS | Potency, µM (titrated, usually from 57.9 µM), for inactives: at the top dose activity change, negative = inhibition, most hits filed as inhibitors | 1.2% of 410,000 active; calls by dose curve; tested in HEK293T cells; note: read-out not given here; potency is the fitted concentration of half-maximal effect; nearly all actives have a fitted effect of over 45% in size
Numbers without * were called inactive; i = inactive; ? = inconclusive; nt = no result given; [ ] = another dose, or the depositor's remark. Unless noted, calls come from the whole dose curve; as a rule, active = well fitted curve in the direction sought with a large enough effect; inconclusive = small, poorly fitted or top-dose-only effect, or another doubt; inactive = no such curve, though single readings can be large; an effect the other way counts as inactive or inconclusive. % is set by controls: 0 for no effect and ±100 for the full control effect.

SMILES | Giardia FBPA inh | Vaccinia Venus | Vaccinia mCherry | HCV inh | HCMV antiviral | FMDV inh
C/C(=N/NC(=O)c1ccccn1)c1ccc(O)cc1 | ? | nt | nt | 22.8% | 73.1 | 0.0%
COc1ccc(NC(=O)CC2C(=O)N(c3ccc(OC)cc3)C(=O)N2Cc2ccc(OC)c(OC)c2)cc1 (stereo not given) | 1.1% | -5.7% | -7.2% | -7.3% | 9.4 | -16.7%
COc1ccccc1N(CC(=O)N/N=C/c1ccc(OCC(=O)NCc2ccco2)cc1)S(=O)(=O)c1ccc(C)cc1 | 6.3% | ? | nt | 5.01µM* | nt | -24.7%
COc1cc(/C=N/NC(N)=S)cc(Br)c1OCc1ccccc1F | -6.3% | 2.51µM* | ? | 8.91µM* | ? | ?
CC(=O)N(CCC(Cc1ccccc1)c1ccco1)Cc1ccco1 (stereo not given) | 3.4% | nt | nt | 11.2µM* | 24.6 | ?
Cc1ccc(C)c(N2CCN(C(=O)c3c(C)oc4nc(C)nc(N5CCOCC5)c34)CC2)c1 | nt | -14.0% | -8.7% | nt | -34.2 | -23.9%
Cc1[nH]nc2c1/C(=N\O)CCC2 | 0.8% | -2.9% | i | 11.9% | -9.4 | -10.9%
Cc1ccccc1NC(=O)c1cc2sccc2n1Cc1ccc(F)cc1 | nt | 3.1% | -5.1% | nt | -13.9 | 2.0%
COc1ccnc(Oc2cccc(C(F)(F)F)c2)c1C(=O)N/C=N/OCc1ccccc1F | -8.0% | 2.7% | -13.1% | 11.2µM* | -11.1 | ?
COc1ccc(CS(=O)(=O)/C(Cl)=C(/Cl)C(=O)Nc2ccc(OC)nc2)cc1 | -7.2% | 10µM* | nt | 3.98µM* | nt | 11.2µM*
COCCOC(=O)c1[nH]c2c(c1C)C(=O)CC(c1ccco1)C2 (stereo not given) | -0.8% | -28.3% | ? | ? | -67.2* | ?
O=S(=O)(c1ccc(Cl)c(NC(=S)Nc2cccc(O)c2)c1)N1CCOCC1 | -25.3% | -12.5% | i | 34.7% | 26.2 | 8.5%
CC1CC[C@@]2(OC1)OC1CC3C4CC=C5CC(O)CC[C@@]5(C)C4CC[C@]3(C)C1C2C (stereo not given in full) | -0.7% | -18.6% | i | nt | nt | 1.7%
COc1cc(/C=C2/SC(=S)N(Cc3ccccc3)C2=O)ccc1OS(C)(=O)=O | -5.4% | nt | nt | ? | -68.9* | 8.4%
CC(=O)Nc1ccccc1-c1nc(CNC(=O)c2ccc(C)cc2)c(C)o1 | nt | -4.1% | -5.1% | nt | nt | 11.7%
Cc1ccc(-c2nn(CC(=O)NC3CCCC3)c3c2cnc2ccc(F)cc23)cc1C | nt | 3.5% | -8.4% | nt | 80.4 | 32.8%
Cc1nn(-c2ccccc2)c(C)c1/C=N/NC(=O)c1cc(-c2cccs2)[nH]n1 | 4.1% | nt | nt | ? | -89.3* | ?
Cc1ccc(Nc2nc3ccccc3c(=O)s2)cc1C | 4.6% | -15.7% | -8.0% | 8.9% | -73.0* | 30.8%
O=C(c1ccccc1)c1ccc(Cn2cc(CCCO)nn2)cc1 | 1.6% | -20.6% | -21.8% | 10µM* | ? | -15.0%
O=C(Nc1ccc(S(=O)(=O)NC2=NCCCCC2)cc1)c1ccc([N+](=O)[O-])s1 | nt | 11.2µM* | 12.6µM* | ? | -38.6 | -1.1%
CN(NS(=O)(=O)c1ccc(Br)cc1)c1nc(C(F)(F)F)nc2ccccc12 | 20.2% | -28.9% | -15.3% | -14.7% | -64.4* | -27.9%
Cn1nccc1C(=O)NCC1CCC2(CCN(Cc3ccc(-c4ccc(Cl)cc4)o3)CC2)O1 (stereo not given) | nt | -24.4% | -26.0% | nt | nt | ?
COc1ccc(NC(=O)c2cccs2)cn1 | -1.8% | 6.9% | -13.7% | 5.2% | 34.0 | 16.4%
COc1ccc(N(CC(=O)N/N=C/c2ccc(N(C)C)cc2)S(=O)(=O)c2ccccc2)cc1 | 9.4% | -23.6% | ? | -26.5% | 11.1 | 0.9%
CC(C)(O)C1O[C@H]2CC[C@@]3(C)[C@@](O)(CC[C@H]4Cc5c([nH]c6ccccc56)[C@@]43C)C2=CC1=O (stereo not given in full) | nt | -11.2% | -29.7% | nt | nt | -13.1%
SMILES | Giardia FBPA inh | Vaccinia Venus | Vaccinia mCherry | HCV inh | HCMV antiviral | FMDV inh
CN(C)CCCN(C(=O)c1ccc2c(c1)CCCC2)c1nc2ccc(Cl)cc2s1 | -11.5% | ? | ? | 7.94µM* | -78.6* | 28.2µM*
Cc1ccc(N=Cc2cc3c(cc2[N+](=O)[O-])OCO3)cc1[N+](=O)[O-] | nt | nt | nt | 11.2% | -28.4 | 8.5%
O=C(/C=C/c1ccccc1)OCN1C(=O)c2ccccc2C1=O | 3.1% | -12.4% | -2.5% | 7.2% | -0.4 | -20.7%
O=C(Oc1c(-c2ccccc2)oc2ccccc2c1=O)c1ccccc1 | 1.3% | ? | ? | -29.6% | -81.9* | 20.9%
O=C(C[C@H]1C(=O)N(C2CCCCC2)C[C@@H]1c1ccccc1)Nc1ccc(Br)cc1 | nt | -5.8% | -4.4% | nt | -0.5 | -17.7%
CN(C)S(=O)(=O)c1cccc(NC(=O)c2ccc(COc3ccccc3)cc2)c1 | -5.1% | -16.8% | i | 10µM* | nt | 25.1µM*
CC1(c2cc([N+](=O)[O-])cc([N+](=O)[O-])c2)CC(C)(C)N(C(=O)c2ccccc2)c2ccccc21 (stereo not given) | 1.2% | nt | nt | ? | 2.0 | -23.7%
CCOc1ccc(C(CC(=O)O)NC(=O)C(CC)c2ccccc2)cc1 (stereo not given) | 3.5% | -8.7% | -13.4% | 19.3% | -38.5 | -3.2%
CCOc1ccc(/C=N/NC(=O)Cc2ccccc2)cc1CN1CC2CC(C1)c1cccc(=O)n1C2 (stereo not given) | nt | -19.2% | -14.4% | 7.94µM* | -33.2 | -3.0%
O=C(/C=C/c1ccco1)Nc1ccc(F)cc1 | nt | 0.5% | -0.1% | nt | -11.1 | 25.7%
Cc1cc(=O)n2c(C(=O)Nc3ccc(C(=O)OC(C)C)cc3)c(C(=O)Nc3ccccc3)sc2n1 | 1.7% | nt | nt | -28.8% | -67.4* | -8.9%
CCN(CC)S(=O)(=O)c1ccc2c(c1)N(CC(=O)Nc1ccc(Cl)cc1)C(=O)C1CCCN21 (stereo not given) | nt | 0.0% | -3.1% | nt | -4.5 | -11.9%
COc1cc2c(C#N)c(N3CCN(C)CC3)nc(N)c2c(N)n1 | -21.6% | nt | nt | ? | 14.1 | nt
Cc1ccc(-c2nc(-c3ccncc3)no2)cc1 | 10.0% | -9.2% | i | ? | 64.2 | -22.9%
CCOc1ccc(NS(=O)(=O)c2ccc3c(c2)N(C(C)=O)CC3)cc1 | 5.9% | -11.1% | 0.7% | 10.4% | -35.7 | -11.7%
Cc1ccc(S(=O)(=O)N2CCCC2C(=O)Nc2ccc(Br)cc2)cc1 (stereo not given) | nt | -18.7% | -19.7% | nt | -61.2* | -18.8%
COc1cccc(NC(=O)c2ccc3c(c2)CCCC3)c1 | 2.5% | nt | nt | 1.0% | 25.8 | -2.2%
CN(c1ccccc1)S(=O)(=O)c1cccc(NC(=O)C2CCCO2)c1 (stereo not given) | nt | -18.7% | -14.1% | 5.0% | -62.3* | -5.3%
O=C(Nc1cccnc1)C1Cc2c(-c3ccccc3Oc3ccccc3)ccnc2O1 (stereo not given) | nt | -28.6% | -0.4% | nt | -35.3 | ?
